Data as given in PubChem BioAssay (NCI).
Values joined by “and” are separate entries in the source; they are usually repeats but may differ in a detail not shown here. Identical values can stand only once. About 83,000 compounds went through this panel and 20% of them were active in at least one assay; those are over-represented in the sample as a whole.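 Plates (96-well) were seeded with cells, treated with compound at one concentration, and incubated for 48 hours before percent growth was determined.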 Values without a mark were called inactive. Active and inactive are the calls of the source. The calls were made as follows: active = growth percent below 10; inactive = the rest.

System: MDA-MB-468 breast
Assay: NCI-60 one-dose screen, 48 h (100 = growth as untreated, 0 = no growth, -100 = all killed)
Details: 10 µM unless noted

Compound | growth
CCCCCCCCCCCCCCCCCC(=O)Nc1ccc(O)cc1 | 103%
O=c1cc(-c2ccc(Cl)cc2)[nH]c2ccccc12 | 85.6%
NC(C(=O)O)C(O)c1ccco1 (stereo not given) | 102%
O=C(NCCO)c1cccnc1 | 93.7%
CCOc1ccc(/C=N/N=C(N)N)cc1OCC | 98.3%
CC1CCCCN1S(=O)(=O)c1ccc(CN=C=S)cc1 (stereo not given) | 17.4%
COc1ccc(-c2csc(NC(=O)c3cc(O)c(O)c(O)c3)n2)cc1 | 78.6%
Nc1ccc(-c2ccc(N)c(Br)c2)cc1Br | 19.8%
OC(COc1cccc2ccccc12)CN1CCN(c2ccc(Cl)cc2)CC1 (stereo not given) | 58.7% and 96.8%
COc1ccc(-n2c(/C=C/c3ccc(O)c(OC)c3)cc(/C=C/c3ccc(O)c(OC)c3)nc2=O)cc1 | 29%
COC(=O)CCc1c(/C=C2\N=C(c3ccc[nH]3)C=C2OC)[nH]c(C)c1C(=O)OCc1ccccc1 | 28.5%
CC(=O)c1c(C)[nH]c(-c2nc3ccc(N4CCN(C)CC4)cc3[nH]2)c1-c1ccc2c(c1)OCCO2 | 12.6%
CCOC(=O)C1=C(C(=O)c2ccccc2)C(c2cccc([N+](=O)[O-])c2)C(C(=O)c2ccccc2)=C(C(=O)OCC)N1 | 83.2%
C=C1C(=O)O[C@H]2[C@H]1CC/C(Cn1cc(-c3ccc(N)cc3)nn1)=C\CC[C@@]1(C)O[C@@H]21 | -44.8% (active)
Cc1cc(-c2ccc(N(C)C)cc2)c2sc(=O)[nH]c2n1 | 80%
